Bioassay records: PubChem BioAssay, Center for Chemical Genomics, University of Michigan
Shown is part of a subset that was picked to be rich in hits.
Dicer inh – inhibitors of Dicer pre-microRNA processing, primary screen, biochemical, cat-ELCCA, chemiluminescence; actives 6% (n = 47,000); Endoribonuclease Dicer (Homo sapiens), Q9UPY3; cat-ELCCA pre-miR-21 Dicer processing; stronger effect = higher value; z-score at 25 µM; in the data active = z-score above about 3, passing the limit was not always enough;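 also: plate controls were vehicle for no effect and no enzyme for full effect; higher signal means more uncleaved substrate so more Dicer inhibition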
Numbers without * were called inactive.

SMILES	Dicer inh
Clc1ccccc1CNc1nc2ccccc2n1CCN1CCCCC1	2.59
Cc1ccc(-c2cc(C(F)(F)F)c(C#N)c(SCC(=O)O)n2)cc1	-0.53
CCCCCOc1ccc(C2c3c(oc4ccccc4c3=O)C(=O)N2c2nccs2)cc1OC (configuration not stated)	-1.61
Fc1cc(Br)c(-n2cccc2)c(Br)c1Cl	0.11
CSc1sc(C#N)c2c1/C(=N/OC(=O)c1ccc(Cl)cc1)CCC2	-2.43
COC(=O)COc1ccc2c(=O)c(-c3ccccc3OC)c(C(F)(F)F)oc2c1	2.36
COC(=O)CCCN1C(=O)c2cccc3cccc(c23)C1=O	3.6*
COc1cc(O)ccc1C1Nc2ccccc2-c2cc(C)nn21 (configuration not stated)	0.34
N#Cc1c(C(F)(F)F)cc(-c2ccccc2)nc1SCC(N)=O	0.19
COc1ccc(S(=O)(=O)NCCC#N)cc1OC	0.71
COc1ccccc1NC(=S)N1CC(C)(C)C1=O	-0.45
Cn1c(/C=C/c2cn(Cc3ccccc3)c3ccccc23)nc2ccccc2c1=O	10.5
O=C1CCOc2cc3c(cc21)C(=O)CCO3	3.61*
CCOC(=O)c1c(C)oc2ccc(OCC(=O)OC(C)(C)C)cc12	0.63
COC(=O)[C@H]1OC(O)[C@H](O)[C@@H](O)[C@H]1O (some centres not stated)	5.77*
Cc1n[nH]c(=O)nc1NCC1CCCO1 (configuration not stated)	5.76*
NC(=NC(=O)c1cccc(Cn2cc(C(F)(F)F)ccc2=O)c1)c1ccccc1	-0.66
CCn1c(SCC(=O)c2c[nH]c3ccccc23)nnc1-c1cccs1	2.14
ONC(=Nc1ccccc1)c1cccc(Cl)c1	-1.71
Cc1cc(F)ccc1S(=O)(=O)Nc1ccc2oc(C)c(C(=O)OC(C)C)c2c1	-0.11
COCCOC(=O)c1c(C)oc2ccc(NS(=O)(=O)c3cccc4ccccc34)cc12	0.82
Cc1cccn2c(=O)c(NC(=O)c3ccc(Cl)cc3)cnc12	0.05
O=C(OCc1ccc(Oc2ccc(Cl)cc2Cl)c([N+](=O)[O-])c1)c1ccc(Cl)cc1	0.36
Cn1nccc1NC(=S)Nc1ccc(Cl)cc1	4.01*
CCOC(=O)NNC(=S)NC1CC2C=CC1C2 (configuration not stated)	-0.48
SMILES	Dicer inh
COc1ccc(-c2cnc(NCc3ccc(Cl)cc3)n2C)cc1	-0.45
COCCNC(=O)C(=O)NCC1CCCO1 (configuration not stated)	1.97
CCCCCCC#Cc1cncc(C(=O)O)c1	-0.04
CCN(C(=O)c1ccc([N+](=O)[O-])o1)c1ccccc1	1.36
O=C(CSc1n[nH]c(=O)n1-c1ccccc1)c1ccc(Cl)cc1	-3.48
COc1cccc(C2Nc3c(C)cccc3-c3cc(C)nn32)c1OC (configuration not stated)	0.22
O=C(C1CC1)N1c2ccccc2Sc2ccccc21	1.24
Cn1c(=O)c2c(c3ccccc31)OC(=O)CC2c1ccccc1Cl (configuration not stated)	2.28
COc1ccc(Cn2c(=O)c3[nH]cnc3n(-c3ccccc3S(C)=O)c2=O)cc1 (configuration not stated)	-0.81
COc1ncnc2c1sc1ncccc12	1.33
Cc1c2c(=O)n(-c3ccccc3)[nH]c2cc(=O)n1Cc1cccs1	-1.83
Cc1ccc(C)n1-c1ccc(O)c(C(=O)O)c1	32.5*
O=C(C1Sc2nnc(-c3ccccc3)n2NC1c1ccccc1)N1CCCC1 (configuration not stated)	-0.08
CCOC(=O)c1sc(SCc2ccc(Cl)cc2)c(S(=O)(=O)C(C)C)c1-n1cccc1	-0.02
CCOC(=O)c1cnn(-c2c(Cl)cc(Cl)cc2Cl)c1C	-0.52
Nc1ccc(-c2nc3ccc(-c4nc5ccc(N)cc5[nH]4)cc3[nH]2)cc1	2.15
CCNc1nc2[nH]c(=O)cc(O)c2s1	-2.85
CSC1=N/C(=C\c2ccc(Cl)cc2)C(=O)N1Cc1ccc(Cl)cc1	0.77
Cc1nn(C)c(Oc2ccc(C(C)(C)C)cc2)c1[N+](=O)[O-]	-1.41
O=C(Nc1ccc(Cl)cc1)OCc1cccc(COC(=O)Nc2ccc(Cl)cc2)c1F	0.87
CCCCn1c2ccccc2c2ccccc21	0.42
Cc1cccc(Cl)c1Nc1ncnc(N)n1	7.22
COc1ccc(-c2nc3ccc(Cl)cc3c(=O)o2)cc1OC	2.05
CCOC(=O)c1sc(SC)c(S(C)(=O)=O)c1N	-0.95
Cc1ccc(-c2nnc(SCc3ccc(F)cc3)o2)cc1	-0.07
SMILES	Dicer inh
Oc1ccccc1/C=N/NC(=S)Nc1cccc(Cl)c1	12.6*
Cc1cccc(C)c1NC(=O)NCc1ccccc1	2.04
CN(C)c1cc(C(F)(F)F)nc2c(Br)c(C(C)(C)C)nn12	-1.74
CC(C)(C)c1cc2nc(C(F)(F)F)cc(C#N)n2n1	0.66
COc1ccccc1Nc1nc2nonc2nc1Nc1cccc(Br)c1	1.64
CC(C)(C)NC(=O)c1cc2nc3c(c(C(F)(F)F)n2n1)CCc1ccccc1-3	3.58*
C=CCOc1cccc(C(Nc2cc(C)ccn2)c2ccc3cccnc3c2O)c1 (configuration not stated)	8.33*
CCC(=O)Nc1ncc([N+](=O)[O-])s1	1.02
O/C(=C\c1nc2ccccc2[nH]1)c1cc(Cl)c(O)cc1O	2.58
CC(C)n1cc(-c2noc(-c3cccs3)n2)c(=O)n(Cc2ccccc2)c1=O	3.15*
Cc1csc(NC(=O)Nc2cc(C(F)(F)F)cc(C(F)(F)F)c2)c1Cl	-1.14
COc1ccc(N=C(N)N=C(N)N)cc1	6.29*
COc1ccc(S(=O)(=O)NCc2ccc3c(c2)OCO3)cc1OC	3.57*
C/C(=N\NC(=S)Nc1ccc(F)cc1)c1ccco1	0.88
CCOc1ccc(-c2nc(C#N)c(N3CC(C)OC(C)C3)o2)cc1 (configuration not stated)	0.5
O=C(NCC1COc2ccccc2O1)c1cc(Cl)sc1Cl (configuration not stated)	0.6
O=C(/C=C/c1ccccc1)NC(=S)Nc1cc(C(F)(F)F)cc(C(F)(F)F)c1	-0.04
Nc1sccc1-c1nc2ccccc2s1	-4.06
CC(C)(C)c1ccc(CSCCNC2=CC(=O)CC(c3ccc4c(c3)OCO4)C2)cc1 (configuration not stated)	0.73
CCCc1c(C)nc2ccc(OC)cc2c1SCCC(=O)O	3.51*
CCCN(CCC)CC(O)Cn1cnc2c1c(=O)n(C)c(=O)n2C (configuration not stated)	1.52
CC1CN(CN2C(=O)c3ccccc3C2=O)CC(C)O1 (configuration not stated)	3.39*
Nc1cc(=O)[nH]c2nnc(SCCc3ccccc3)n12	4.07*
N#CC1=C2N=C(N)c3ccccc3N2C2=C(C(=O)CC(c3ccccc3)C2)C1c1cccs1 (configuration not stated)	2.98
Cc1cc2nc(NC3=NCN(Cc4ccco4)CN3)nc(C)c2cc1C	2.98
CCCCN1CC(C(=O)OCC)=C(O)C1=O	-0.89
